Experimental findings from PubChem BioAssay (EPA / NIEHS) are described below.

Active and inactive are the calls of the source. How the source made its calls: active means hit-call score of the fitted dose curve at least 0.9, where 1 is the maximum; inactive means score below 0.9.

In experiment [1] the target is Bile acid receptor (Homo sapiens) (UniProt Q96RI1). Nature of the experiment: ATG_IR1_CIS: Attagene CIS-FACTORIAL HepG2 Assay for human Nuclear Receptor Subfamily 1 Group H Member 4 (NR1H4), IR1 submotif (AID 2282946). The settings on record: IR1 reporter transcription, actives raise or lower the signal. The method, boiled down:
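Cells (human HepG2) carry transiently transfected cis-promoter reporter transcription units. Compounds are incubated 24 h, total RNA is reverse-transcribed and amplified, and labelled fragments are resolved by capillary electrophoresis. Curves use DMSO as baseline.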

A short description of experiment [2]: ATG_GRE_CIS: Attagene CIS-FACTORIAL HepG2 Assay for human Glucocorticoid Response Elements (GRE) (AID 2282947). The settings on record: HepG2 GRE cis-reporter, Attagene multiplex mRNA; actives raise or lower the signal. The method, boiled down: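 Assay uses human hepatoma HepG2 cells transfected with cis-promoter reporter units, exposed 24 h. mRNA from reporters detected by RT-PCR plus capillary electrophoresis; DMSO serves as negative control and baseline.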

Experiment [3] can be described thus: ATG_ISRE_CIS: Attagene CIS-FACTORIAL HepG2 Assay for human Interferon Regulatory Factor 1 (IRF1) binding to an Interferon-Stimulated Response Element (ISRE) (AID 2282948). The settings on record: HepG2 ISRE cis-reporter (Attagene), mRNA transcription readout; actives raise or lower the signal. The method, boiled down:
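HepG2 cells transiently transfected with multiplexed cis-promoter reporter units; after 24 h compound exposure, reporter mRNA quantified by RT-PCR, FAM labelling, HpaI digestion and capillary electrophoresis. Bidirectional fit versus DMSO baseline.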

The nature of experiment [4]: ATG_M_32_CIS: Attagene CIS-FACTORIAL HepG2 Assay for M32 Transcription Factor (Internal Marker) (AID 2282949).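 Further: background control marker of the multiplexed CIS panel rather than a real target.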 The settings on record: HepG2 Attagene cis-factorial M32 reporter, mRNA; actives raise or lower the signal. In a few lines:
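Internal background marker read-out: RT-PCR/capillary electrophoresis fluorescence of reporter transcripts from transiently transfected HepG2 cells after 24 h chemical exposure. Activity fitted bidirectionally relative to DMSO negative control.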

Experiment [5] concerns the target Hypoxia-inducible factor 1-alpha (Homo sapiens) (UniProt Q16665). In words: ATG_HIF1a_CIS: Attagene CIS-FACTORIAL HepG2 Assay for human Hypoxia Inducible Factor 1 (HIF1A) (AID 2282951). Particulars: HepG2 Attagene cis-factorial HIF1a reporter transcription; actives raise or lower the signal. The method, boiled down:
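HepG2, transient cis-reporter library, 24 h dosing. RNA → RT (oligo dT) → PCR → 6-FAM primer extension → HpaI → CE. Bidirectional curve fit vs DMSO.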

Experiment [6] addresses Hepatocyte nuclear factor 6 (Homo sapiens) (UniProt Q9UBC0). Nature of the experiment: ATG_HNF6_CIS: Attagene CIS-FACTORIAL HepG2 Assay for human Hepatocyte Nuclear Factor 6 (HNF6) (AID 2282952). The settings on record: HepG2 Attagene cis-factorial HNF6 reporter transcription; actives raise or lower the signal. The method, boiled down: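 Cells are HepG2 carrying transiently transfected cis-promoter reporter units. Treatment lasts 24 h, after which reporter transcripts are reverse-transcribed, amplified, FAM-labelled and sized by capillary electrophoresis. DMSO serves as baseline.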

For experiment [7], the target named is Heat shock factor protein 1 (Homo sapiens) (UniProt Q00613). In words: ATG_HSE_CIS: Attagene CIS-FACTORIAL HepG2 Assay for human Heat Shock Transcription Factor 1 (HSE) (AID 2282953). The settings on record: HepG2 HSE cis-reporter, Attagene RNA transcription; actives raise or lower the signal. In a few lines:
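HepG2 cells transfected with cis-promoter reporter units sensing endogenous transcription factor activity; reporter mRNA quantified 24 h post-dose by RT-PCR and capillary electrophoresis of 6-FAM-labelled products. Bidirectional fitting against DMSO.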

Experiment [8] in a line: ATG_MRE_CIS: Attagene CIS-FACTORIAL HepG2 Assay for human Metal Responsive Element (MRE) (AID 2282954). The settings on record: HepG2 MRE cis-reporter transcription, Attagene multiplex; actives raise or lower the signal. The method, boiled down:
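After a 24 h chemical exposure, transiently transfected HepG2 cells yield RNA whose reporter sequences are amplified, FAM-labelled and sized by capillary electrophoresis. Curves are fitted bidirectionally relative to DMSO.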

Experiment [9] in a line: ATG_PBREM_CIS: Attagene CIS-FACTORIAL HepG2 Assay for human Phenobarbital-responsive Enhancer Module (PBREM) (AID 2282955). The settings on record: HepG2 PBREM cis-reporter, Attagene multiplexed transcription; actives raise or lower the signal. In a few lines: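 HepG2, transient MRTU transfection, 24 h dosing; RNA → oligo(dT) RT → PCR → 6-FAM extension → HpaI → CE. Bidirectional fit vs DMSO.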

The target of experiment [10] is Paired box protein Pax-6 (Homo sapiens) (UniProt P26367). Nature of the experiment: ATG_Pax6_CIS: Attagene CIS-FACTORIAL HepG2 Assay for human Paired Box 6 (PAX6) (AID 2282956). Particulars: HepG2 CIS-FACTORIAL PAX6 reporter transcription, RNA readout; actives raise or lower the signal. The method, boiled down:
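HepG2 cells transiently transfected with multiplexed cis-promoter reporter units (endogenous TF activity) were dosed for 24 h. Reporter mRNA was quantified by RT-PCR, 6-FAM labeling, HpaI digestion and capillary electrophoresis; bidirectional fitting versus DMSO baseline.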

The nature of experiment [11]: ATG_PXRE_CIS: Attagene CIS-FACTORIAL HepG2 Assay for human Pregnane X Receptor Element (PXRE) (AID 2282957). Particulars: HepG2 Attagene CIS-FACTORIAL PXRE reporter, mRNA; actives raise or lower the signal. In a few lines: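 Multiplexed cis-reporter assay in transiently transfected human HepG2 cells; 24 h chemical exposure. Reporter transcripts quantified by RT-PCR with fluorescent labeling and capillary electrophoresis.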

A short description of experiment [12]: ATG_PPRE_CIS: Attagene CIS-FACTORIAL HepG2 Assay for human Peroxisome Proliferator-activated Response Element (PPRE) (AID 2282958). The settings on record: HepG2 PPRE cis-element reporter, Attagene transcription factor profiling; actives raise or lower the signal. The method, boiled down: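 Transcript-level reporter induction in transfected HepG2 cells after 24 h chemical exposure, quantified by fluorescence from RT-PCR products separated by capillary electrophoresis.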

Experiment [13] in a line: ATG_Sox_CIS: Attagene CIS-FACTORIAL HepG2 Assay for human SRY-box transcription factor (SOX) (AID 2282960). The settings on record: HepG2 Attagene cis-factorial SOX reporter, mRNA; actives raise or lower the signal. In a few lines:
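Cells were transfected with reporter constructs under cis-regulatory promoters, then exposed to chemicals for 24 h. Reporter transcripts were quantified by fluorescence after RT-PCR and capillary electrophoresis; activity was fitted in both directions against DMSO.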

Experiment [14] in a line: ATG_SREBP_CIS: Attagene CIS-FACTORIAL HepG2 Assay for human Sterol Regulatory Element Binding (SREBP) (AID 2282962). The settings on record: HepG2 Attagene cis-factorial SREBP reporter, mRNA; actives raise or lower the signal. In a few lines: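 HepG2 cells transiently transfected with multiplexed cis-element reporter units report endogenous transcription factor activity. After 24 h of chemical exposure, reporter mRNA was quantified by RT-PCR, 6-FAM labelling, HpaI digestion and capillary electrophoresis; bidirectional fits used DMSO as baseline.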

Experiment [15] can be described thus: ATG_TA_CIS: Attagene CIS-FACTORIAL HepG2 Assay for human TA Basal Promoter (AID 2282964). Particulars: HepG2 Attagene CIS-factorial TA basal promoter reporter; actives raise or lower the signal. The method, boiled down:
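HepG2 cells transiently transfected with multiple reporter units under cis promoter elements, reporting endogenous transcription factor activity; this endpoint tracks the TA basal promoter as background control. Reporter mRNA after 24 h dosing measured by RT-PCR/capillary electrophoresis; bidirectional fits versus DMSO.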

A short description of experiment [16]: ATG_RORE_CIS: Attagene CIS-FACTORIAL HepG2 Assay for human RAR-related Orphan Receptor Element (RORE) (AID 2282959). Particulars: HepG2 Attagene cis-factorial RORE reporter, mRNA; actives raise or lower the signal. In a few lines:
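Multiplexed reporter assay measuring mRNA induction from a cis promoter element in transiently transfected HepG2 cells after 24 h treatment. Detection via RT-PCR and capillary electrophoresis fluorescence; DMSO serves as baseline.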

Experiment [17] concerns the target Transcription factor Sp1 (Homo sapiens) (UniProt P08047). In words: ATG_Sp1_CIS: Attagene CIS-FACTORIAL HepG2 Assay for human Specificity Protein 1 (Sp1) (AID 2282961). Particulars: HepG2 Sp1 cis-reporter transcription, actives raise or lower the signal. In a few lines: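 Measures mRNA induction of an Sp1-linked reporter in HepG2 cells 24 h post-dosing. Multiplexed reporters read by RT-PCR and capillary electrophoresis; DMSO serves as negative control and baseline.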

In experiment [18] the target is Signal transducer and activator of transcription 3 (Homo sapiens) (UniProt P40763). Nature of the experiment: ATG_STAT3_CIS: Attagene CIS-FACTORIAL HepG2 Assay for human Signal Transducer and Activator of Transcription 3 (STAT3) (AID 2282963). Particulars: HepG2, Attagene cis-factorial STAT3 reporter transcription; actives raise or lower the signal. The method, boiled down:
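After a 24 h compound incubation, total RNA from MRTU-transfected HepG2 cells was converted to cDNA and reporter sequences PCR-amplified, labelled and profiled by capillary electrophoresis. Gain and loss of signal were referenced to DMSO.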

Experiment [19] is described as follows: ATG_TCF_b_cat_CIS: Attagene CIS-FACTORIAL HepG2 Assay for human T-Cell-Factor with beta-catenin (TCF/b-cat) (AID 2282965). Particulars: HepG2 TCF/beta-catenin cis-reporter transcription, actives raise or lower the signal. In a few lines: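 Endogenous transcription factor activity is captured through cis-promoter reporter constructs transiently introduced into human HepG2 liver cells. Induced reporter mRNA is measured after 24 h and fitted bidirectionally relative to DMSO.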

The nature of experiment [20]: ATG_M_06_CIS: Attagene CIS-FACTORIAL HepG2 Assay for M06 Transcription Factor (Internal Marker) (AID 2282950). The settings on record: HepG2 Attagene CIS-FACTORIAL M06 internal marker reporter; actives raise or lower the signal. The method, boiled down: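 Internal background marker within multiplexed cis-reporter HepG2 system. Cells transiently transfected, dosed 24 h; reporter mRNA measured by RT-PCR, HpaI digestion and capillary electrophoresis. Bidirectional fit relative to DMSO.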

Sequence of Hypoxia-inducible factor 1-alpha (Homo sapiens) (Q16665 whole entry, looked up): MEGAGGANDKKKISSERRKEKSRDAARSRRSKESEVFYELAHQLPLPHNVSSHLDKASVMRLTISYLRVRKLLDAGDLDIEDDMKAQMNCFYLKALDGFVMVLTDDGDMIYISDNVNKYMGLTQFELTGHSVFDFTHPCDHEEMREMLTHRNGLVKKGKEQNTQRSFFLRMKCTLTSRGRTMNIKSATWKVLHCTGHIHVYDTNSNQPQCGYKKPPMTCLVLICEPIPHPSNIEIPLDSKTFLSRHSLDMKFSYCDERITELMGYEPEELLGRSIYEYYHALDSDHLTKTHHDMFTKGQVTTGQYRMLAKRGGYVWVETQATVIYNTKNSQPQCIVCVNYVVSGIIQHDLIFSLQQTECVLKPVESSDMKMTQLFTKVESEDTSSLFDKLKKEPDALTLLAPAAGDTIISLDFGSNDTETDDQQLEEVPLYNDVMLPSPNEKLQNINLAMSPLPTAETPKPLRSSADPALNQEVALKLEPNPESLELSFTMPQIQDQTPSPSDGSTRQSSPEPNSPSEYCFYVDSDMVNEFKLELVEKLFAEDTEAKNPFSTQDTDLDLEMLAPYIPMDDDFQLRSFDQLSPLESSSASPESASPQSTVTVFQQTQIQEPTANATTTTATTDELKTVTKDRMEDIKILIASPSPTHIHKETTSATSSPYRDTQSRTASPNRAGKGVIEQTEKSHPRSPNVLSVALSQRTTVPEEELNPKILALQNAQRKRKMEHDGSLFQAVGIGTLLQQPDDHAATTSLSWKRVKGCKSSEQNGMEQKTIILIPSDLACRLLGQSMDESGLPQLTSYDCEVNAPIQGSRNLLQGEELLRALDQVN
Sequence of Bile acid receptor (Homo sapiens) (Q96RI1 whole entry, looked up, the tested form may be a part): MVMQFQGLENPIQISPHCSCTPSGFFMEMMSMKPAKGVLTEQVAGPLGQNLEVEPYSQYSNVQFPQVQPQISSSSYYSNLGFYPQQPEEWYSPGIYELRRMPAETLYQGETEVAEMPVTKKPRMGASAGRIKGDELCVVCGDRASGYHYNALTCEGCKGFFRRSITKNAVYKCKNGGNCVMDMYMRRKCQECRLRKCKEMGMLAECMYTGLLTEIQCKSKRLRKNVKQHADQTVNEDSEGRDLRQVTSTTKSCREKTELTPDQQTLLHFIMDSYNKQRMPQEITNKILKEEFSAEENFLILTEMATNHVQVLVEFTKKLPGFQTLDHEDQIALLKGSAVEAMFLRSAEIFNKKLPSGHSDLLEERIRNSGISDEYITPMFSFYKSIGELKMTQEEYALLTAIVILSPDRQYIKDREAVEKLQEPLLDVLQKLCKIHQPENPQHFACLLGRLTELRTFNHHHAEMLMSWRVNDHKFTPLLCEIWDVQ
Sequence of Heat shock factor protein 1 (Homo sapiens) (Q00613 whole entry, looked up): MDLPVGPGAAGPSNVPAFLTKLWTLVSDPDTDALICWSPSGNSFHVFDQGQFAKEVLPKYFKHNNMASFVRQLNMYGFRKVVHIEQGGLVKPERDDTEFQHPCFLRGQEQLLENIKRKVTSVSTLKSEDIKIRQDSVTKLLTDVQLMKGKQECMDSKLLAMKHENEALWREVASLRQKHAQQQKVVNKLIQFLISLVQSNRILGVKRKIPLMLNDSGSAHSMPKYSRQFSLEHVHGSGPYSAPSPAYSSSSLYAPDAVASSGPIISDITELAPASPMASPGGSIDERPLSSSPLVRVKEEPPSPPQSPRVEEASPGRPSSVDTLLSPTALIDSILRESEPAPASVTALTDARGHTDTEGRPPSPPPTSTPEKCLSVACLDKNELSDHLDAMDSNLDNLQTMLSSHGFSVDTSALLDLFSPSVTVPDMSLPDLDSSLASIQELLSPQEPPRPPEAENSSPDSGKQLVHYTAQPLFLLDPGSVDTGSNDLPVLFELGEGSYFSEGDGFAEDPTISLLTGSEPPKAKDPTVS
Sequence of Transcription factor Sp1 (Homo sapiens) (P08047 whole entry, looked up): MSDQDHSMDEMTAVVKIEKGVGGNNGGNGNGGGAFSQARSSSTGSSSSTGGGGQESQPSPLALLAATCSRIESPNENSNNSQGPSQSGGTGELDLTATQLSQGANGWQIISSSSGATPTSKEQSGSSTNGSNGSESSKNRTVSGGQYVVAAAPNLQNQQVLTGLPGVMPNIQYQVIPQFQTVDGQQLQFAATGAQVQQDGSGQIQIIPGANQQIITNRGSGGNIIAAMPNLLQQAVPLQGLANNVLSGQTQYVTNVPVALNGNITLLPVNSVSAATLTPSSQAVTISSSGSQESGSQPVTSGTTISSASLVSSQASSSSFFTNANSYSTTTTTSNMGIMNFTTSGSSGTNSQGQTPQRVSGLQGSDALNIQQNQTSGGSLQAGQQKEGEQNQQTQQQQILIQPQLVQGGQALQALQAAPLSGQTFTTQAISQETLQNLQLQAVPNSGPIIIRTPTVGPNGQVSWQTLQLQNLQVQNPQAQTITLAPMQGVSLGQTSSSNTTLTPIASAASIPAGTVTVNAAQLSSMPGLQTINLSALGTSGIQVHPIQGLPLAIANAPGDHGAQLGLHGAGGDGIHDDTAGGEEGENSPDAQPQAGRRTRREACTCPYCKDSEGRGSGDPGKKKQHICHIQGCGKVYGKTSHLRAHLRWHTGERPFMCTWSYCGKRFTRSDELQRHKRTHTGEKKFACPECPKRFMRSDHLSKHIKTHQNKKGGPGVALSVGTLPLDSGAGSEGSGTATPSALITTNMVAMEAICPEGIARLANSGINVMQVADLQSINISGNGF
Sequence of Signal transducer and activator of transcription 3 (Homo sapiens) (P40763 whole entry, looked up): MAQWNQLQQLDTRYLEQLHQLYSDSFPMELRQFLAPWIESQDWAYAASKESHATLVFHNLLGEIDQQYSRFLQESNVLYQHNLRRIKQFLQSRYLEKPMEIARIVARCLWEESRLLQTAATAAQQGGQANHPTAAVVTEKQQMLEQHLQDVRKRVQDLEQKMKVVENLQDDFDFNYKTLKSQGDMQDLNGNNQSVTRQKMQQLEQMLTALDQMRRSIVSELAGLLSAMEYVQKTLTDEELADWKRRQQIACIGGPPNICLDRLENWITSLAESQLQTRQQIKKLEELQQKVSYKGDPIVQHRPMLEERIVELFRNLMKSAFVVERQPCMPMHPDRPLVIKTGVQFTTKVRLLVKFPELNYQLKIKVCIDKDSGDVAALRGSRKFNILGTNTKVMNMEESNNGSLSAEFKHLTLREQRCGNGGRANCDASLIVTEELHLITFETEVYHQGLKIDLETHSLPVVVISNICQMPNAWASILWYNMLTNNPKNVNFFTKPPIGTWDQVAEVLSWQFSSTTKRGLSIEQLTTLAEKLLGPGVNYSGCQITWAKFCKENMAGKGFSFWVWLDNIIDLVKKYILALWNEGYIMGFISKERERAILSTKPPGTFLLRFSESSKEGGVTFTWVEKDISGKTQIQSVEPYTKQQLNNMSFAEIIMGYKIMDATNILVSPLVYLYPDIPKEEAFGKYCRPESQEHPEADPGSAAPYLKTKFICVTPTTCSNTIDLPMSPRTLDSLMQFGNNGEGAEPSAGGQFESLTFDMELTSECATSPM
Sequence of Hepatocyte nuclear factor 6 (Homo sapiens) (Q9UBC0 whole entry, looked up): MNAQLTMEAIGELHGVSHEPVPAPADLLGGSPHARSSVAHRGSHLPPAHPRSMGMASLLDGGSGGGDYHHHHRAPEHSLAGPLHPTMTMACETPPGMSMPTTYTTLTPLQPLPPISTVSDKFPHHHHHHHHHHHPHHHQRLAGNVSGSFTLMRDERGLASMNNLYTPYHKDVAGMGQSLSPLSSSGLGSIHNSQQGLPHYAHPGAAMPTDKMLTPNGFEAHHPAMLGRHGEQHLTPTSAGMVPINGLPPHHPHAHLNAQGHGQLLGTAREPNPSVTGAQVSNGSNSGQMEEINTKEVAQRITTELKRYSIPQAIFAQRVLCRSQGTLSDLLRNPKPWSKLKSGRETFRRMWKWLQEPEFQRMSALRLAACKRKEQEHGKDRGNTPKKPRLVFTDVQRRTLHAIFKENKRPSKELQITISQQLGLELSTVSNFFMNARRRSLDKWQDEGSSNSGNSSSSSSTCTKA
Sequence of Paired box protein Pax-6 (Homo sapiens) (P26367 whole entry, looked up): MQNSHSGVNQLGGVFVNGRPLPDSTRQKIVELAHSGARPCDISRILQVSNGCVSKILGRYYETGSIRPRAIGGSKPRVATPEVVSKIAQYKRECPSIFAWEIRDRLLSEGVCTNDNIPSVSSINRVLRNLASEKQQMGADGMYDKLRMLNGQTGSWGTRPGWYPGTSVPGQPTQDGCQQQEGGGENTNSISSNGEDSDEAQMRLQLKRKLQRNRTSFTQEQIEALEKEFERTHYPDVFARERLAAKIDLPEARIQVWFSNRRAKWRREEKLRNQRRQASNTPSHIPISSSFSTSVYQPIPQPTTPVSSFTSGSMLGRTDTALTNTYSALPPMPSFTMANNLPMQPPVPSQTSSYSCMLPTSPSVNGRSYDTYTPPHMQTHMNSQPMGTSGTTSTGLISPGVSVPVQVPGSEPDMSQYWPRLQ

On to `O=C(O)c1cc2ccccc2nc1C(=O)O`, for which the compound was classed as inactive in [1], in [2], in experiment [3], in [4], in [5] and in experiment [6]. The call in [7], in experiment [8], in experiment [9], in experiment [10], in [11] and in experiment [12] was inactive. Moreover, the result in experiment [13], in experiment [14] and in [15] was inactive.

In the case of `CC=CCO`, the compound was classed as inactive in [1], in experiment [2], in experiment [4], in experiment [5], in experiment [6] and in [7]. Moreover, the result in experiment [8], in experiment [9], in experiment [10], in [12], in experiment [16] and in [13] was inactive. Besides, the result in [17], in experiment [14], in [18], in [15] and in [19] was inactive. For the same compound, in experiment [11], the AC50 (commonly the concentration at which the activity in the assay is half-maximal) was 26.8 µM (active).

For the compound `CCCCNc1ccc(NCCCC)c2c1C(=O)c1ccccc1C2=O`, the outcome in experiment [1], in experiment [2], in experiment [3], in experiment [4], in experiment [5] and in [6] was inactive. The result in [7], in experiment [8], in [10], in experiment [12], in experiment [16] and in [13] was inactive. Moreover, the call in experiment [17], in experiment [18], in [15] and in experiment [19] was inactive. In addition, the AC50 in [11] was 0.886 µM (active).

Consider `O=Cc1ccc(CO)o1`, for which the compound was classed as inactive in experiment [1], in experiment [2], in experiment [3], in experiment [4], in experiment [5] and in [6]. The outcome in experiment [7], in experiment [8], in experiment [10], in [11], in [16] and in experiment [13] was inactive. Besides, the call in experiment [14], in experiment [18], in experiment [15] and in [19] was inactive.

In the case of `O=[N+]([O-])C1(Br)COCOC1`, the call in [1], in experiment [2], in experiment [4], in [20], in experiment [5] and in [6] was inactive. Further, the outcome in experiment [8], in experiment [9], in experiment [10], in experiment [11], in experiment [16] and in experiment [14] was inactive. The compound was called inactive in [18] and in experiment [15]. Besides, the AC50 in experiment [7] is 58.8 µM (active); in experiment [13], 51.9 µM (active); in [17], 50.2 µM (active); in experiment [19], 55.7 µM (active).

Take `CCCCCCCCCCOS(=O)(=O)O`: the result in experiment [1], in [3], in [4], in [20], in [5] and in experiment [6] was inactive. Besides, the outcome in experiment [7], in experiment [8], in [9], in [10], in experiment [11] and in experiment [13] was inactive. Moreover, the outcome in [14], in [18], in experiment [15] and in experiment [19] was inactive. The AC50 in [12] is 13.4 µM (active); in experiment [16] it was 55 µM (active).

In the case of `C/C=C\C/C=C/CCCCCCCCOC(C)=O`, the AC50 in [1] is 122 µM (active); in experiment [3] it was 155 µM (active); in experiment [7] it was 156 µM (active); in [8], 100 µM (active); in [10], 100 µM (active); in experiment [11], 26.2 µM (active). Moreover, the figures for the AC50 in [15] and in experiment [19] were 69.7 µM (active) and 74.8 µM (active), respectively. The result in [4], in experiment [20], in experiment [5], in experiment [6], in experiment [9] and in experiment [12] was inactive. Also, the outcome in experiment [16], in experiment [13], in experiment [17], in experiment [14] and in [18] was inactive.
